Reference: the supplement of paper PMC10338343
± gives the standard deviation. Over roughly 3,000 sequences, “pre-steady-state target cleavage rate” has its median near 0.0079; the highest 2% begin near 0.2. The list comes from a sample in which the highest values are over-represented; it also holds similar and randomly drawn sequences.

system: MILI (PIWIL2) piRISC loaded with piRNA #2 (26 nt); assay: pre-steady-state target cleavage rate (min^-1); MIWI and MILI are mouse PIWI proteins and EfPiwi is from a freshwater sponge; tags in brackets are library labels; higher = faster piRNA-guided slicing of the target; settings: guide: piRNA #2 5'p-UUAGGUAACCCAGUAGAUCCAGAGGA; auxiliary factor: 500 nM mouse GTSF1
Method: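 Cleave-'n-Seq: a library of target RNAs (target site embedded in constant flanks, ACAGCATTCCGCGTTAGTGATATCCG... 5' flank; DNA-blocked outside the site) at 0.1 nM was incubated with 1 nM active mouse MILI or MIWI piRISC (synthetic 5'-monophosphorylated piRNA guide) with or without 500 nM mouse GTSF1 at 33 °C for 1 min to 16 h. Uncleaved targets were sequenced and normalised to non-target controls, and the pooled three trials were fitted to a burst-and-steady-state model to give the pre-steady-state cleavage rate (min^-1; k3 is constrained to at most 1e-4). Sequence is the target site only; target names encode pairing extent (gX:gY) and contiguous / 1-mismatch / 2-mismatch / bulge geometry. Fits with R² ≤ 0 are excluded.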

Going from CUUAUCCUCUGGAUACUACUGGGUUACCUAA to CUUAAGCUCUGGAUCUACUGGGUUUCGUAA, the “pre-steady-state target cleavage rate” value falls from 0.0816 ± 0.019 to 0.0193 ± 0.0086.

Going from CUUAUCCUGUGGAUCUACUGGGUUACGUAA to CUUAAGGUCUGGACUCUACUGGGUUACCUAA, the “pre-steady-state target cleavage rate” value rises from 0.0102 ± 0.0038 to 0.0367 ± 0.014.

Compared with CUUAACACUCUGGAUCUACUGGGUUACCUAA, CUUAAGCUCUGGAUCUACUGGGUUACGUAA is lower in “pre-steady-state target cleavage rate” value: 0.0824 ± 0.024 for the first, 0.0464 ± 0.011 for the second.

Going from CUUAUCCUGCUGGAUCUACUGGGUUACCUAA to CUUAUCCUCUGGAUGUACUGGGUAACCUAA, the “pre-steady-state target cleavage rate” value falls from 0.0776 ± 0.018 to 0.0198 ± 0.0082.

First: CUUAACCUCUCGAUCUACUGGGUUACGUAA
Second: CUUAUCCUCUGGUUCUACUGGGUUACCUUA
The “pre-steady-state target cleavage rate” value of the first is lower: 0.052 ± 0.017 for the first, 1.12 ± 0.39 for the second.

Compared with CUUAUCCUCUCGUUCUACUGGGUUACCUAA, CUUAUCCUCUGGUUCUACUGGGUUACCUAA is higher in “pre-steady-state target cleavage rate” value: 0.136 ± 0.021 for the first, 0.469 ± 0.1 for the second.

Compared with CUUAUCCUCUGGAUCUACUGGGGUUACCUAA, CUUAUCCUCUGGUAUCUACUGGGUUACCUAA is higher in “pre-steady-state target cleavage rate” value: 0.0435 ± 0.012 for the first, 1.05 ± 0.33 for the second.

Going from CUUAUCCUCUGUAUCUACUGGGUUACCUAA to CUUAUCCUCUGGUUCUUCUGGGUUACCUAA, the “pre-steady-state target cleavage rate” value rises from 0.0865 ± 0.015 to 0.338 ± 0.088.

Going from CUUAUCCUCUGGUUCUACUGCGUUACCUAA to CUUAUCCUCUGGAUCUUCUGGGUUACCUAA, the “pre-steady-state target cleavage rate” value rises from 0.0261 ± 0.0078 to 0.105 ± 0.019.

CUUAUCCUCUGCUUCUACUGGGUUACCUAA and CUUAUCCUCUGGUUCUAGUGGGUUACCUAA are within error of each other in “pre-steady-state target cleavage rate” value: 0.157 ± 0.026 for the first, 0.134 ± 0.028 for the second.

CUUAUCCUCUCCUUCUACUGGGUUACCUAA and CUUAACCUCUGGAUCUACUGGGUUACCAUAA are within error of each other in “pre-steady-state target cleavage rate” value: 0.106 ± 0.023 for the first, 0.13 ± 0.03 for the second.

First: CUUAAGGAGACCUUCUACUGGGGUACCUAA
Second: CUUAAGGUGUGGAUCAACUGGGUUACCUAA
The “pre-steady-state target cleavage rate” value of the first is lower: under 0.0001 for the first, 0.014 ± 0.0076 for the second.

Compared with CUUAAGCUCUGGAUCUUGUGGGUUACCUAA, CUUAACCUCUGGAUCUACGGGGUUACCUAA is higher in “pre-steady-state target cleavage rate” value: 0.00903 ± 0.0046 for the first, 0.0813 ± 0.012 for the second.

Going from CUUAAGGAGUGGAUCUACUGGGUUACCGUAA to CUUAUCCUCUGGAUCUACAGGGUUACCUAA, the “pre-steady-state target cleavage rate” value rises from 0.0155 ± 0.0079 to 0.119 ± 0.016.

First: CUUAAGGACAGGAUCUACUGGGUUACCUAA
Second: CUUAAGGAGACCUAGAUCUGGGUAACCAAA
The “pre-steady-state target cleavage rate” value of the first is higher: 0.0192 ± 0.013 for the first, under 0.0001 for the second.

Going from CUUAACCUCUGUAUCUACUGGGUUACCUAA to CUUAUCCUCUGGUACUACUGGGUUACCUAA, the “pre-steady-state target cleavage rate” value rises from 0.071 ± 0.013 to 0.754 ± 0.23.

CUUAACCUCUGGUUCAACUGGGUUACCUAA and CUUAUCCUCUGGUAGUACUGGGUUACCUAA are within error of each other in “pre-steady-state target cleavage rate” value: 0.117 ± 0.035 for the first, 0.103 ± 0.035 for the second.

First: CUUAACCUCUGGUAUCUACUGGGUUACCUAA
Second: CUUAUCCUCUGGUUCUACUGGGUAACCUAA
The “pre-steady-state target cleavage rate” value of the first is higher: 0.584 ± 0.19 for the first, 0.268 ± 0.097 for the second.

CUUAACCUCUGGUUCUACUGGGUAACCUAA and CUUAAGCUCUGGUAUCUACUGGGUUACCUAA are within error of each other in “pre-steady-state target cleavage rate” value: 0.14 ± 0.044 for the first, 0.15 ± 0.038 for the second.

CUUAUCCUCUGGAUCUACUGGGUAACCUAA and CUUAUCCUCUGGAUCAACUGGGUUACCUAA are within error of each other in “pre-steady-state target cleavage rate” value: 0.0929 ± 0.021 for the first, 0.0659 ± 0.012 for the second.

CUUAUCCUCUGGUUCAACUGGGUUACCUAA and CUUAUCCUCUGGUUGUACUGGGUUACCUAA are within error of each other in “pre-steady-state target cleavage rate” value: 0.225 ± 0.063 for the first, 0.151 ± 0.031 for the second.

First: CUUAAGGAGUAGGAUCUACUGGGUUACCUAA
Second: CUUAAGGUCUGCAUCUACUGGGUUACCAAA
The “pre-steady-state target cleavage rate” value of the first is lower: 0.00494 ± 0.0041 for the first, 0.0157 ± 0.0062 for the second.

CUUAAGCUCUGGAUCUACUGGGUUAGCUAA and CUUAACCUCUGGAUCUAUUGGGUUACCUAA are within error of each other in “pre-steady-state target cleavage rate” value: 0.094 ± 0.018 for the first, 0.0785 ± 0.023 for the second.

First: CUUAAGCUCUGGAUGUAGUGGGUUACCUAA
Second: CUUAAGCUCUGGAUCUACUGGGCUUACCUAA
The “pre-steady-state target cleavage rate” value of the first is higher: 0.061 ± 0.011 for the first, 0.019 ± 0.0061 for the second.

Compared with CUUAACCUCUGGUCUACUGGGUUACCUAA, CUUAACCUCUGGUUCUACUGGGUUACCUAA is lower in “pre-steady-state target cleavage rate” value: 0.333 ± 0.11 for the first, 0.141 ± 0.031 for the second.

Going from CUUAACCUCUGGUUCUACUGGGUUACCUUA to CUUAACCUCUGGAGUCUACUGGGUUACCUAA, the “pre-steady-state target cleavage rate” value falls from 0.3 ± 0.087 to 0.135 ± 0.031.

CUUAACCUCUGGUUCUACUGGGUUACCAAA and CUUAACCUCUGGGUCUACUGGGUUACCUAA are within error of each other in “pre-steady-state target cleavage rate” value: 0.134 ± 0.037 for the first, 0.169 ± 0.029 for the second.

First: CUUAUCCUCUGGAUCUAUGGGUUACCUAA
Second: CUUAACCUCUGCAUGUACUGGGUUACCUAA
The “pre-steady-state target cleavage rate” value of the first is lower: 0.0334 ± 0.0086 for the first, 0.117 ± 0.016 for the second.

CUUAUCGUCUCGAUCUACUGGGUUACCUAA and CUUAAGGAAUGGAUCUACUGGGUUACCUAA are within error of each other in “pre-steady-state target cleavage rate” value: 0.0585 ± 0.014 for the first, 0.0666 ± 0.015 for the second.

Going from CUUAAGCACUGGAUCUACUGGGUUACCUAA to CUUAAGCACUGGUUCUACUGGGUUACCUAA, the “pre-steady-state target cleavage rate” value rises from 0.113 ± 0.02 to 0.199 ± 0.043.

Compared with CUUAAGCACUGCAUCUACUGGGUUACCUAA, CUUAAGCACUCGAUCUACUGGGUUACCUAA is higher in “pre-steady-state target cleavage rate” value: 0.0725 ± 0.015 for the first, 0.417 ± 0.15 for the second.

Going from CUUAAGCUGUGGUUCUACUGGGUUACCUAA to CUUAAGCUCUCGAUCUACUGGGUUACCUAA, the “pre-steady-state target cleavage rate” value rises from 0.0437 ± 0.014 to 0.113 ± 0.019.

First: CUUAAGGUCAGGUUCUACUGGGUUACCUAA
Second: CUUAACCUCUGGAACUACUGGGUUACGUAA
The “pre-steady-state target cleavage rate” value of the first is lower: 0.0166 ± 0.0093 for the first, 0.118 ± 0.051 for the second.

Going from CUUAAGGUCAGGAUCUACUGGGUUACCUUA to CUUAUCCUCUGGAUCUACUGGGUUACCUGAA, the “pre-steady-state target cleavage rate” value rises from 0.0166 ± 0.0094 to 0.384 ± 0.17.

Compared with CUUAUCCUCUGGAUCUACUGGGUUACCUCAA, CUUAUCCUCUGGAUCUACUGGGUUACCUGA is higher in “pre-steady-state target cleavage rate” value: 0.0973 ± 0.019 for the first, 0.838 ± 0.37 for the second.

First: CUUAUCCUCUGGAUCUACUGGGUUACCUAC [g2:g26:cont:t1C]
Second: CUUAUCCUCUGGAUCUACUGGGUUACCUA
The “pre-steady-state target cleavage rate” value of the first is lower: 0.105 ± 0.014 for the first, 0.159 ± 0.032 for the second.

Going from CUUAUCCUCUGGAUCUACUGGGUUACCUCA to CUUAAGCUCAGGAUCUACUGCGUUACCUAA, the “pre-steady-state target cleavage rate” value falls from 0.0902 ± 0.018 to 0.0105 ± 0.0058.

Compared with CUUAAGGUCUGGAUCUAGUGGGUUACGUAA, CUUAUCCUCUGGAUCUACUGGAUUACCUAA is higher in “pre-steady-state target cleavage rate” value: 0.0114 ± 0.004 for the first, 0.0307 ± 0.0083 for the second.

CUUAAGGAGUGGAUCUAGUGGGUUACCUAA and CUUAUCCUCUGGAUCUACUGGGAUAGCUAA are within error of each other in “pre-steady-state target cleavage rate” value: 0.0231 ± 0.0069 for the first, 0.0182 ± 0.0088 for the second.
